# PAX8 inh HTS: inhibitors of PAX8-driven TPO luciferase reporter, primary screen, RMG-I cells, single concentration | SteadyGlo, 24 h | inhibition, % at 12.6 µM | hit rate 1.2% among 360,000;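 active means mean replicate inhibition at least 60% with every replicate also reaching 60%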;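 further: luciferase light reporting Pax8 driven TPO promoter activity; plate controls were median of neutral control wells for no effect and mitoxantrone controls for full effect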
# Beta apoptosis: inhibitors of cytokine-induced beta cell apoptosis, primary screen, luminescence | INS-1E cytokine-induced death, ATP luminescence, 48 h; percent of positive-control rescue, neutral wells zero | protection from apoptosis, % (no concentration beside the values) | hit rate 0.8% among 300,000 | AID 435005, 2010;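 active means Every replicate reaches about 75%, or at least half do and their mean reaches it too, limit read from the data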;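 further: 0% = cytokine-treated negative control wells and 100% = positive control rescue; higher means more ATP so stronger rescue from cytokine killing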
# Gli-Sufu antag: Gli-Sufu pathway antagonists, primary screen, luciferase luminescence, Sufu-KO-LIGHT cells, uHTS. Sufu-KO-LIGHT fibroblasts, Gli luciferase reporter luminescence. inhibition, % at 5 µM. hit rate 0.74% among 340,000. AID 588413, 2011;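 active means inhibition above about 55%, limit read from the data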;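 further: 0% = DMSO-treated cells and 100% = wells with medium but no cells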
# Mdm2 MdmX PPI: inhibitors of human Mdm2-MdmX association, primary screen, cell-based, luminescence, split luciferase, SaOS-2, uHTS. Protein Mdm4 (Homo sapiens) + E3 ubiquitin-protein ligase Mdm2 (Homo sapiens), …. SaOS-2 split-luciferase Mdm2/MdmX complementation. inhibition, % at 8 µM. hit rate 3% among 330,000;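 active means inhibition of at least 50% at 8 µM in the primary screen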
# Target sequence (O15151 whole entry, looked up): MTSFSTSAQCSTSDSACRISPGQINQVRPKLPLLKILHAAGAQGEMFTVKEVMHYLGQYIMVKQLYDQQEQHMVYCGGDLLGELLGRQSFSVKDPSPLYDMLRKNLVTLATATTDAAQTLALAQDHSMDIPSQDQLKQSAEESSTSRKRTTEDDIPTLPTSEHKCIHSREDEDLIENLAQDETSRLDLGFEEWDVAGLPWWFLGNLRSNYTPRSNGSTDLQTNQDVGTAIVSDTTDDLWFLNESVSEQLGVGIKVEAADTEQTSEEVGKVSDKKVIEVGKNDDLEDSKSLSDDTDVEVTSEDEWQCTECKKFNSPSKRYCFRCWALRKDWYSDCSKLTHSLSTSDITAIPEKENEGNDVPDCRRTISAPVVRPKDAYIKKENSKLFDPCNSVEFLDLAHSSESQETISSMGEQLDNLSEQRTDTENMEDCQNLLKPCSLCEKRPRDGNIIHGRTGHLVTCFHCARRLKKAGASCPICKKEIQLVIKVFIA
# Target sequence (Q00987 whole entry, looked up): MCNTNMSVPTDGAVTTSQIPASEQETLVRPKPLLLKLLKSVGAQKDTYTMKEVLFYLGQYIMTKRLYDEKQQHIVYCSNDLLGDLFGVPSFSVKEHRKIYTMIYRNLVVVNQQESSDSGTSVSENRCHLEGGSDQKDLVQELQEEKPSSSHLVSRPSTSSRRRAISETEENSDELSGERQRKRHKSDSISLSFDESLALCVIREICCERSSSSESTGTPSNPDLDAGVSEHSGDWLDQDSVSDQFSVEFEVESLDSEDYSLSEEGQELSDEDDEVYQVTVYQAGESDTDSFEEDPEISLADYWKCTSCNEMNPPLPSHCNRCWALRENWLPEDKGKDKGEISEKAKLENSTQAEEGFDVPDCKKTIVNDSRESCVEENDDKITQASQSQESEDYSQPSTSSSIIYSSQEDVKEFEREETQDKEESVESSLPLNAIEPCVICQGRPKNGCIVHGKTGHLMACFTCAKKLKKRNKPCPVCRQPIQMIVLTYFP
# Shn3 3UTR inh: reduction of Shn3 3'UTR firefly luciferase signal, primary screen, Schnurri-3 inhibitor project, cell-based, Clone20 osteoblasts, set 2 | Clone20 osteoblast Shn3 3'UTR firefly luciferase, 24 h | inhibition, % at 12.5 µM | hit rate 0.52% among 360,000;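 active means mean inhibition of at least 75% with every replicate also reaching 75%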;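 further: 0% = median of neutral control wells and 100% = pilot-screen positive control compound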
# CSC inhib: cancer stem cell viability inhibitors, primary screen, luminescence; AID 2717, 2010; inhibition, % at 7.5 µM; hit rate 1.1% among 300,000; cancer stem cell-like cells viability; in the data active means inhibition above about 75%; tested in HMLE shEcad cells
# Mdm2 MdmX conf: Mdm2-MdmX complex disruptors, retested hits, confirmation, luminescence, single concentration | shares compounds with Mdm2 MdmX PPI | Mdm2-MdmX binding, luminescent assay | inhibition, % at 8 µM | hit rate 55% among 10,000 | AID 489028, 2010; in the data active means inhibition above about 40%
# FLuc counter: full-length luciferase signal inhibition, confirmation, counter-screen for Mdm2/MdmX interaction inhibitor project, cell-based, single concentration, SaOS-2 | shares compounds with Mdm2 MdmX PPI | SaOS-2 full-length luciferase counterscreen, luminescence | inhibition, % at 8 µM | hit rate 77% among 6,200 | AID 504607, 2011;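 active means mean inhibition at 8 µM reaching about 37%, which flags the compound as non-specific, limit read from the data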;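 further: p53-null SaOS-2 cells with luciferase driven by a doxycycline-inducible promoter; compound on cells about two nights before reading with doxycycline added after day one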
# The depositor's hits bear a star; u = inconclusive; x = no result shown. A selection: hits, their analogues and other compounds. The true share with any hit is near 4%.
SMILES,PAX8 inh HTS,Beta apoptosis,Gli-Sufu antag,Mdm2 MdmX PPI,Shn3 3UTR inh,CSC inhib,Mdm2 MdmX conf,others
O=S(=O)(c1cc(F)ccc1F)N1CCC2(CC1)OCCO2,9,-3,-5,-7,8,7,x,
C[C@@H]1CN([C@@H](C)CO)C(=O)Cc2cc(N(C)C)ccc2O[C@H]1CN(C)S(=O)(=O)c1ccc(F)cc1,7,x,x,x,x,x,x,
Cc1ccc(C(=O)Nc2cc3ccccc3oc2=O)cc1,40,31,29,89*,81,u,85*,FLuc counter=32
Cc1ccc(NS(=O)(=O)c2cc(-c3n[nH]c(=O)c4ccccc34)ccc2C)cc1,24,5,6,64*,31,57,66*,FLuc counter=50*
COc1ccc(Cc2nnc(NC(=O)c3cc(OC)cc(OC)c3)s2)cc1,15,-8,-3,52*,-6,58,46*,FLuc counter=86*
COC(=O)N1C(=O)[C@](c2ccc(Cl)cc2)(C(C)C)N1C(=O)OC,9,0,-25,56*,50,25,40,FLuc counter=51*
Cc1cc(C)cc(Nc2nc3ccccc3c(=O)[nH]2)c1,-11,0,1,10,-8,-4,x,
CC(C)NC(=O)Nc1ccc2c(c1)C(=O)N([C@@H](C)CO)C[C@H](C)[C@H](CN(C)C(=O)Nc1ccccc1)O2,-7,x,x,x,x,x,x,
Cc1cc(Cl)n2ncc(-c3ccccc3)c2n1,-27,-8,-16,63*,-138,-2,8,
Cc1nn(C)c(C)c1/C=N/N=C1\CCC2C3CCc4cc(O)ccc4C3CCC12C (stereo not drawn),x,-5,3,57*,44,15,21,
COc1ccc(-c2cc(-c3ccc(O)cc3)nc(N)c2C#N)cc1,-6,x,-3,62*,17,20,24,
CCOc1cc(N(CC)CC)ccc1/C=C(/C#N)c1nc2ccccc2[nH]1,x,19,-1,51*,-8,65,47*,FLuc counter=92*
CCCCN(CC)S(=O)(=O)c1ccc(C(=O)N(CCCN(C)C)c2nc3cc(C)cc(C)c3s2)cc1,27,43,28,71*,11,99*,10,
C[C@H](CO)N1C[C@H](C)[C@@H](CN(C)Cc2ccc3c(c2)OCO3)Oc2ccc(NS(=O)(=O)c3cn(C)cn3)cc2CC1=O,8,x,x,x,x,x,x,
N#CC(c1ccc(Cl)nn1)c1ccc(Cl)cc1Cl (stereo not drawn),x,-7,12,56*,11,3,18,
O=C(Sc1cccc2cccnc12)c1ccccc1Br,100*,52,x,97*,99*,24,90*,FLuc counter=4
CC1=NN(c2ccccc2)C(=O)/C1=C/C=C/c1ccccc1,-2,x,-15,65*,u,84*,52*,FLuc counter=49*
O=C(Nc1ccc2nc(-c3ccccc3)[nH]c2c1)c1ccco1,-17,x,10,-110,-145,-9,x,
C[C@H](CO)N1C[C@H](C)[C@@H](CN(C)C)Oc2c(NC(=O)Nc3ccc(C(F)(F)F)cc3)cccc2C1=O,-27,x,x,x,x,x,x,
O=C(Nc1ccc(Cl)c(Cl)c1)N[C@H]1CC[C@H](CCn2cc(C3CCCC3)nn2)O[C@H]1CO,-25,x,x,x,x,x,x,
CCc1nnc(NC(=O)CSc2nc(-c3ccccc3)cc(-c3ccc(OC)cc3)c2C#N)s1,2,11,5,88*,15,18,9,
CC(=O)c1ccc2c(c1)N(CCCN(C)C)c1ccccc1S2,1,x,7,x,11,x,x,
CCC1(C)Cc2c(sc(NC(=S)NC(=O)c3ccccc3)c2C#N)CO1 (stereo not drawn),-4,11,-11,-1,-36,44,x,
O=C(COC(=O)c1n[nH]c2ccccc12)NC(=O)NC12CC3CC(CC(C3)C1)C2,x,13,6,54*,5,11,34,FLuc counter=72*
O=C(CCS(=O)(=O)c1ccccc1)Nc1nc2cc3c(cc2s1)OCO3,-18,-4,-18,25,-2,32,x,
SMILES,PAX8 inh HTS,Beta apoptosis,Gli-Sufu antag,Mdm2 MdmX PPI,Shn3 3UTR inh,CSC inhib,Mdm2 MdmX conf,others
Cc1noc(C)c1S(=O)(=O)Nc1ccc2c(c1)C(=O)N([C@@H](C)CO)C[C@H](C)[C@H](CN(C)C(=O)Cc1ccccc1)OCCCC[C@H](C)O2,-5,x,x,x,x,x,x,
C/C=C/c1cnc2c(c1)C(=O)N([C@H](C)CO)C[C@@H](C)[C@H](CN(C)Cc1ccc3c(c1)OCO3)O2,-18,x,x,x,x,x,x,
COc1cccc(NC(=O)CN(C)CC(=O)Nc2ccc(C)c([N+](=O)[O-])c2)c1,-15,-12,-9,61*,38,-8,46*,FLuc counter=42*
O=C(Nc1ccc(N2CCCCC2)c(Cl)c1)c1cccnc1,-95,0,-45,66*,x,x,46*,FLuc counter=50*
COCC(=O)Nc1ccc2c(c1)[C@@H]1C[C@H](CC(=O)NCc3ccccc3F)O[C@@H](CO)[C@@H]1O2,6,x,x,x,x,x,x,
Cc1ccc(-c2nnc(CSc3nnc(COc4cccc5ccccc45)n3-c3ccccc3)o2)cc1,x,-4,-16,63*,20,x,32,
CC(=O)Nc1ccc2c(c1)C(=O)N(C)[C@@H]1CC[C@H](CC(=O)NCc3ccc(Cl)cc3)O[C@H]1CO2,-2,x,x,x,x,x,x,
O=C(c1ccc(Cl)c(S(=O)(=O)N2CCc3ccccc32)c1)N1CCN(c2ccccc2O)CC1,46,-22,10,54*,40,19,6,
COc1cc2c(cc1OC)CN(C(=O)[C@H]1[C@@H]3C(=O)O[C@@H](c4ccccc4)[C@@H](c4ccccc4)N3[C@@H](c3ccccc3OCCO)[C@]13C(=O)Nc1ccc(C#CC4(O)CCCCCC4)cc13)CC2,37,x,x,x,x,x,x,
COc1ccc(S(=O)(=O)N2CCc3ccccc32)cc1C(=O)Nc1ccc(C(N)=O)cc1,18,58,3,98*,5,43,60*,FLuc counter=66*
O=C(NC[C@H]1[C@H](c2ccccc2)[C@H](CO)N1C(=O)Cc1ccncc1)C1CCC1,-3,x,x,x,x,x,x,
CCNC(=O)[C@@H]1[C@@H](CO)[C@@H]2Cn3c(ccc(C4=CCCCC4)c3=O)[C@H]1N2Cc1cocn1,4,x,x,x,x,x,x,
CC(C)c1ccc(OCC(O)CNC(C)c2ccccc2)cc1 (stereo not drawn),-5,15,24,52*,36,30,23,
CN(C)C(=O)c1ccc(-c2ccc([C@@H]3[C@H]4CN(C(=O)C5CCCC5)CCCCN4[C@H]3CO)cc2)cc1,7,x,x,x,x,x,x,
CC(=O)c1c(C)[nH]c(C(=O)OCC(=O)c2c(N)n(C)c(=O)n(C)c2=O)c1C,x,-12,x,56*,x,-1,2,
